Results on six molecules are retold here after ChEMBL document CHEMBL1961873, “Compounds: GSK PKIS; Assays: Nanosyn kinase panel” (2012).

Experiment [1] has as its target High affinity nerve growth factor receptor (Homo sapiens) (UniProt P04629). To be noted: at 1 µM.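 Further: each value is the mean percent inhibition of TRKA.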
Experiment [2] concerns the target BDNF/NT-3 growth factors receptor (Homo sapiens) (UniProt Q16620). As to conditions: at 0.1 µM.
For experiment [3] the target is unchanged. To be noted: at 1 µM.
Experiment [4] concerns the target NT-3 growth factor receptor (Homo sapiens) (UniProt Q16288). As to conditions: at 0.1 µM.
The target is the same in experiment [5]. As to conditions: at 1 µM.
Experiment [6] addresses T1, Tyrosine-protein kinase TXK (Homo sapiens) (UniProt P42681).
T1 sequence (whole entry): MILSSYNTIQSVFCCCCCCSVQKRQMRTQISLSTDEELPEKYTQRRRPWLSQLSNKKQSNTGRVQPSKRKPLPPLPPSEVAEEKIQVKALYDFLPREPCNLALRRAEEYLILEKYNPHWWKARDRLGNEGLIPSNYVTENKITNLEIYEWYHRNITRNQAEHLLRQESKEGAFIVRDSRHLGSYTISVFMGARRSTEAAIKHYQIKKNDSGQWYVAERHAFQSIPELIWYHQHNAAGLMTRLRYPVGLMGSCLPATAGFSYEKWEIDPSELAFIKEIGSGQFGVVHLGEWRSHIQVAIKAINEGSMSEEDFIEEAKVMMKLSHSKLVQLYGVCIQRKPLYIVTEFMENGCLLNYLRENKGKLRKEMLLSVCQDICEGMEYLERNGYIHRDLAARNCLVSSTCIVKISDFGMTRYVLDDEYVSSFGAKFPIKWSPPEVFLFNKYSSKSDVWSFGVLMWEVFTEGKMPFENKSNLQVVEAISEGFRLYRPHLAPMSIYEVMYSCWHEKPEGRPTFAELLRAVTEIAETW
As to conditions: at 0.1 µM.

Experiment [7] has as its target T1, Tyrosine-protein kinase TXK (Homo sapiens). As to conditions: at 1 µM.
Experiment [8] has as its target Non-receptor tyrosine-protein kinase TYK2 (Homo sapiens) (UniProt P29597). As to conditions: at 0.1 µM.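 Further: each value is a mean of the inhibition readings.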
Experiment [9] has as its target T2, Dual specificity protein kinase TTK (Homo sapiens) (UniProt P33981).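 Further: reported figures are mean TTK inhibition at 1 µM.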
T2 sequence (whole entry): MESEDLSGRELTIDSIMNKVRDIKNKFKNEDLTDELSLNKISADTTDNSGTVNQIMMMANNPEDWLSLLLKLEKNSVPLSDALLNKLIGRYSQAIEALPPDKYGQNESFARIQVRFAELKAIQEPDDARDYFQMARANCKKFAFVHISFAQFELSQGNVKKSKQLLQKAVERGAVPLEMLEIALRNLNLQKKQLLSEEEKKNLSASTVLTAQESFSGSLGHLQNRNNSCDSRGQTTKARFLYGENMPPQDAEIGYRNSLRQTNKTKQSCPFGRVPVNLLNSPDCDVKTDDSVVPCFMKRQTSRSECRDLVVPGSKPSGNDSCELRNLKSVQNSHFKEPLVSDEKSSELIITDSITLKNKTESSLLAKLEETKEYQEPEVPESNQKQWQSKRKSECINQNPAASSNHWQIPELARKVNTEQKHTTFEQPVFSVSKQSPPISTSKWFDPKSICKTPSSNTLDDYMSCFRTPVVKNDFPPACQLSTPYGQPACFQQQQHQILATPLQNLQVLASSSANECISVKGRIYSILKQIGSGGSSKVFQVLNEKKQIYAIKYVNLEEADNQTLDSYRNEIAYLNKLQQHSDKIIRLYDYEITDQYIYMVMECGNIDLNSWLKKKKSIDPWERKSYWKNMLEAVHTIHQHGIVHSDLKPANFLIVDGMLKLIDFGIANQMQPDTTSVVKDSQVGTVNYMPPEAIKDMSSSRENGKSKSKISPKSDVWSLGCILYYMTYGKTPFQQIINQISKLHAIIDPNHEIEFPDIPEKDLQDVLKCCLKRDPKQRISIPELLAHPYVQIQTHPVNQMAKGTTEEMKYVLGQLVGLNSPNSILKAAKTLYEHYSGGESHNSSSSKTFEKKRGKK
As to conditions: at 1 µM.

Experiment [10] addresses T3, Aurora kinase A (Homo sapiens) (UniProt O14965).
T3 sequence (whole entry): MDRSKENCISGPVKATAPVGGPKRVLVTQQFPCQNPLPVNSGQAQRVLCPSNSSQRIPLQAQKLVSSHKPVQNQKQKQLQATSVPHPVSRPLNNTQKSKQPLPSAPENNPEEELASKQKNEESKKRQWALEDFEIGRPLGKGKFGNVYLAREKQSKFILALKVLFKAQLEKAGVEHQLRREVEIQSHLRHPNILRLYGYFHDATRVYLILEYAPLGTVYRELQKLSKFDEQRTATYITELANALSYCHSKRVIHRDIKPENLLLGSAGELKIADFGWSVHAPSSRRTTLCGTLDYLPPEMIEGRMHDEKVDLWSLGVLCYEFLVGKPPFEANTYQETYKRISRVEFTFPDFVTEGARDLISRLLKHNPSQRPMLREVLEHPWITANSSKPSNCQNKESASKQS
To be noted: at 0.1 µM.

In experiment [11] the target is T3, Aurora kinase A (Homo sapiens). To be noted: at 1 µM.
The target of experiment [12] is Aurora kinase B (Homo sapiens) (UniProt Q96GD4). To be noted: at 0.1 µM.
Sequence of Aurora kinase B (Homo sapiens) (Q96GD4 whole entry): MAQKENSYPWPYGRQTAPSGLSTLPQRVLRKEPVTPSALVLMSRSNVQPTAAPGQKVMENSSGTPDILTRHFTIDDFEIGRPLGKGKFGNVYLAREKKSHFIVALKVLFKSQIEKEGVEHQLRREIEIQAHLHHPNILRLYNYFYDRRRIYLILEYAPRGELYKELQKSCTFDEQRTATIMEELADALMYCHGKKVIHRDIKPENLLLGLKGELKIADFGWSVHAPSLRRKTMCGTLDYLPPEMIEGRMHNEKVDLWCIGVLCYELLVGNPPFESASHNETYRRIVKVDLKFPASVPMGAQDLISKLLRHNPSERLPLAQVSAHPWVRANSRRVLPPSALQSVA
Experiment [13] shares this target. To be noted: at 1 µM.
For experiment [14], the target named is T4, Aurora kinase C (Homo sapiens) (UniProt Q9UQB9).
T4 sequence (whole entry): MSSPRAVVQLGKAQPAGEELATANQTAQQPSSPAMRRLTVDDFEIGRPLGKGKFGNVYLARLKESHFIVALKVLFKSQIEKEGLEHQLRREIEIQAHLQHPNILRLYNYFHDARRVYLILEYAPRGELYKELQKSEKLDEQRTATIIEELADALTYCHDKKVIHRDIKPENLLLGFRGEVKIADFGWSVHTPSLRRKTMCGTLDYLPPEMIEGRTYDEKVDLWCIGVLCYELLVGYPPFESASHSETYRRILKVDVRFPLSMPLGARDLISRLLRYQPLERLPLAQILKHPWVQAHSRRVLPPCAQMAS
As to conditions: at 0.1 µM.

The target in experiment [15] is T4, Aurora kinase C (Homo sapiens). To be noted: at 1 µM.
Experiment [16] deals with Serine/threonine-protein kinase 10 (Homo sapiens) (UniProt O94804). To be noted: at 0.1 µM.
Sequence of Serine/threonine-protein kinase 10 (Homo sapiens) (O94804 whole entry, looked up): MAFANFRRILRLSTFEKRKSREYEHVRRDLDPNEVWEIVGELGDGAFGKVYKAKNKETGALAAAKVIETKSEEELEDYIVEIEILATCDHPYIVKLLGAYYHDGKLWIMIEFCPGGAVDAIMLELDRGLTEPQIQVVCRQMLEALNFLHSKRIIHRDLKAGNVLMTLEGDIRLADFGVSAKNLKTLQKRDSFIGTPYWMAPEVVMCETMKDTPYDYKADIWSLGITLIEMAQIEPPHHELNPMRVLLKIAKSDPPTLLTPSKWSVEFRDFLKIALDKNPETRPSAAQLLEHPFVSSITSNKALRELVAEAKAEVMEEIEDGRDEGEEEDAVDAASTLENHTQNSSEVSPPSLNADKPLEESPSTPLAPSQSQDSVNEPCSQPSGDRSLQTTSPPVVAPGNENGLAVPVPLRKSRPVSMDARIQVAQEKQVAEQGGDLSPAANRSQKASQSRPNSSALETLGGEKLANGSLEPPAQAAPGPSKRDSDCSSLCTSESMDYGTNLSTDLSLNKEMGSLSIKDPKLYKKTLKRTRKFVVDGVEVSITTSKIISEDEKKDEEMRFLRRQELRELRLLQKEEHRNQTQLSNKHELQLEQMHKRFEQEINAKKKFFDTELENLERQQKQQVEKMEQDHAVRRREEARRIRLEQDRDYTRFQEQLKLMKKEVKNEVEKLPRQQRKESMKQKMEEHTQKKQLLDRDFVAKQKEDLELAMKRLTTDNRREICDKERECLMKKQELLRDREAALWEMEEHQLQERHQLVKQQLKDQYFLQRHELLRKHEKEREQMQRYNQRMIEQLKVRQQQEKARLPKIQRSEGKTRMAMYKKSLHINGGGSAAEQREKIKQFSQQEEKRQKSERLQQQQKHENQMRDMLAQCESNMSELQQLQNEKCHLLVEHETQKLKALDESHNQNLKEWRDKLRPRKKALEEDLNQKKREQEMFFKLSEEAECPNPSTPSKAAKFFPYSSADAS
The target is the same in experiment [17]. To be noted: at 1 µM.
For experiment [18], the target named is T5, Mitogen-activated protein kinase kinase kinase kinase 2 (Homo sapiens) (UniProt Q12851).
T5 sequence (whole entry): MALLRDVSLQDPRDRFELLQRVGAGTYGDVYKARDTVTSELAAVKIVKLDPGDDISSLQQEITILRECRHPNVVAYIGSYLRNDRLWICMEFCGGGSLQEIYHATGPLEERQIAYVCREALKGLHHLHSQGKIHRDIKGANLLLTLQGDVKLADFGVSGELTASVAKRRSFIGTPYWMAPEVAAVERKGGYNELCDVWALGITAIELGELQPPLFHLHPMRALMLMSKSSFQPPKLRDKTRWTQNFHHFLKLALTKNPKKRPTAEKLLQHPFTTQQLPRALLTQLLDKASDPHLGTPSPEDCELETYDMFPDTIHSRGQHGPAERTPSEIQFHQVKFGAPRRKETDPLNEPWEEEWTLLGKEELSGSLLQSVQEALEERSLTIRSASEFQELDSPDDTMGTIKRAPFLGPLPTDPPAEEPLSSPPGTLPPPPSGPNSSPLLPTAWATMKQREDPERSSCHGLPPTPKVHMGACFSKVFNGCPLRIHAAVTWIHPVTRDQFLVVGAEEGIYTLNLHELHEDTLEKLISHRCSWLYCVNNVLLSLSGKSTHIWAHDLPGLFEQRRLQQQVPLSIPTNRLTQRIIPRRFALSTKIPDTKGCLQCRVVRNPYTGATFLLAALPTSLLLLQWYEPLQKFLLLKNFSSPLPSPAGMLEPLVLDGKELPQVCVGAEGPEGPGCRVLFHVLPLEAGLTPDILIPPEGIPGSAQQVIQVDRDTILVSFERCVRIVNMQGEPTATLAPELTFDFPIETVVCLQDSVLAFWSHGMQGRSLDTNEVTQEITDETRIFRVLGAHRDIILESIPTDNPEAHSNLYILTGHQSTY
To be noted: at 0.1 µM.

Experiment [19] concerns the target T5, Mitogen-activated protein kinase kinase kinase kinase 2 (Homo sapiens). As to conditions: at 1 µM.
Experiment [20] concerns the target Mitogen-activated protein kinase kinase kinase kinase 4 (Homo sapiens) (UniProt O95819). To be noted: at 0.1 µM.

Sequence of BDNF/NT-3 growth factors receptor (Homo sapiens) (Q16620 32-822 limits assumed): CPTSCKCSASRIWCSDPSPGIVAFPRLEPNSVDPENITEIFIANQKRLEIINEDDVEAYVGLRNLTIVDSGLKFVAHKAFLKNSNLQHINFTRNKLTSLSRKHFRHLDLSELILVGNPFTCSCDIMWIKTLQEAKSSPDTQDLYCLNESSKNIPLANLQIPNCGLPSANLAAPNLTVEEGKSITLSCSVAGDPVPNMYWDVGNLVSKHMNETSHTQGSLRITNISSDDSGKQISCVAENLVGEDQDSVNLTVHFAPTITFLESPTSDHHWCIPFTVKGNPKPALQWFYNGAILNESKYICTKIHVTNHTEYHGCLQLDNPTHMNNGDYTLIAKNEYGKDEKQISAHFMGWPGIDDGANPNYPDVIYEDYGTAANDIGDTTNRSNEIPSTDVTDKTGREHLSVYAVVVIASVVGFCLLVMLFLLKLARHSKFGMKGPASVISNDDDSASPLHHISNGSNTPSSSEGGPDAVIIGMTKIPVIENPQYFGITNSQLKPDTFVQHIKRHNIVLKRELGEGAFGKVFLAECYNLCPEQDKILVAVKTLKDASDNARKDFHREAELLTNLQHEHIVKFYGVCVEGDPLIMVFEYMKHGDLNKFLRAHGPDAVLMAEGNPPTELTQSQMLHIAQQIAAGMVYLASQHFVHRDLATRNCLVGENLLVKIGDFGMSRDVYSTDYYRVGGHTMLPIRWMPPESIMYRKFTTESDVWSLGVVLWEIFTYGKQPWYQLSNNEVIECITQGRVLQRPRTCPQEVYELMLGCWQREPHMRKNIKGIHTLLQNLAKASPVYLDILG
Sequence of NT-3 growth factor receptor (Homo sapiens) (Q16288 32-839 limits assumed): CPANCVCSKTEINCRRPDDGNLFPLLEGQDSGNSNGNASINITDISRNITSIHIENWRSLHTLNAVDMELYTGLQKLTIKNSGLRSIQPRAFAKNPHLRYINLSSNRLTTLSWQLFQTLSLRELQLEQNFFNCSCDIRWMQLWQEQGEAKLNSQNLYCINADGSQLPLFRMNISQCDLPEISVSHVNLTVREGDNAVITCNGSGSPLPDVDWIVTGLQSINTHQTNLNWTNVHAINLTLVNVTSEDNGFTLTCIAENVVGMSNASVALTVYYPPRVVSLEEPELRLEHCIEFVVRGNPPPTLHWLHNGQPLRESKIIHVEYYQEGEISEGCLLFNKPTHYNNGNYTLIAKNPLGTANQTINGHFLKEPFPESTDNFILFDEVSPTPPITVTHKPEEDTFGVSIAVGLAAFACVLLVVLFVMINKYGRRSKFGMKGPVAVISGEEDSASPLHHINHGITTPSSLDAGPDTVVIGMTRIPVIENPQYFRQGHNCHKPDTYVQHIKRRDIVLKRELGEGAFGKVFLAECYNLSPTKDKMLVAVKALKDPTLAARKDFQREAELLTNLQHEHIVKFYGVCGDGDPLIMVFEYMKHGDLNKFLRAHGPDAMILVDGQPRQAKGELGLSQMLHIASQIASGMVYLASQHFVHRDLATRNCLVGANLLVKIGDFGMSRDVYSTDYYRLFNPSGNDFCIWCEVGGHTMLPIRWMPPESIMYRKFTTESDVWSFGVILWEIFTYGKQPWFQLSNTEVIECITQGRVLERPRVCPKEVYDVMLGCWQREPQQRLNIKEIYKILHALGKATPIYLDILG
Sequence of High affinity nerve growth factor receptor (Homo sapiens) (P04629 33-796 limits assumed): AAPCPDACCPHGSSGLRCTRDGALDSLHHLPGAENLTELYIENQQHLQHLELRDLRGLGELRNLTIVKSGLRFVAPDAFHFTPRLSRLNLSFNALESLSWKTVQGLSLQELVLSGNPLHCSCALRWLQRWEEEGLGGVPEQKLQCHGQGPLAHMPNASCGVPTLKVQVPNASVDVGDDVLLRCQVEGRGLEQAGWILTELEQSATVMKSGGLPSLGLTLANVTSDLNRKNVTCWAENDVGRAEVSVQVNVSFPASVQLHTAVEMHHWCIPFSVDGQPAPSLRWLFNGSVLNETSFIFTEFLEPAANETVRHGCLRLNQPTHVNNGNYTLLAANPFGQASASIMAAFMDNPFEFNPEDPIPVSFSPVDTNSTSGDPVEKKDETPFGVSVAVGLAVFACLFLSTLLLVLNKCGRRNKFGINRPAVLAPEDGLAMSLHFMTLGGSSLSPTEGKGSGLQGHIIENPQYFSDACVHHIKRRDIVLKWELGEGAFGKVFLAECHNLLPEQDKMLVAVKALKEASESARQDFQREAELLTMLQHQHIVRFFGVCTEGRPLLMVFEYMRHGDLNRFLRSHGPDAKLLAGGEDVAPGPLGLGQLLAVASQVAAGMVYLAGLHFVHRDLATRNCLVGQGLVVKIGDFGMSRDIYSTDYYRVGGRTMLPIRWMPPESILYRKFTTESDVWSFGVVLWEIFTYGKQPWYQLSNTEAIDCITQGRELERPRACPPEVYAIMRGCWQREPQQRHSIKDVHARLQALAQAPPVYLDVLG
Sequence of Non-receptor tyrosine-protein kinase TYK2 (Homo sapiens) (P29597 whole entry): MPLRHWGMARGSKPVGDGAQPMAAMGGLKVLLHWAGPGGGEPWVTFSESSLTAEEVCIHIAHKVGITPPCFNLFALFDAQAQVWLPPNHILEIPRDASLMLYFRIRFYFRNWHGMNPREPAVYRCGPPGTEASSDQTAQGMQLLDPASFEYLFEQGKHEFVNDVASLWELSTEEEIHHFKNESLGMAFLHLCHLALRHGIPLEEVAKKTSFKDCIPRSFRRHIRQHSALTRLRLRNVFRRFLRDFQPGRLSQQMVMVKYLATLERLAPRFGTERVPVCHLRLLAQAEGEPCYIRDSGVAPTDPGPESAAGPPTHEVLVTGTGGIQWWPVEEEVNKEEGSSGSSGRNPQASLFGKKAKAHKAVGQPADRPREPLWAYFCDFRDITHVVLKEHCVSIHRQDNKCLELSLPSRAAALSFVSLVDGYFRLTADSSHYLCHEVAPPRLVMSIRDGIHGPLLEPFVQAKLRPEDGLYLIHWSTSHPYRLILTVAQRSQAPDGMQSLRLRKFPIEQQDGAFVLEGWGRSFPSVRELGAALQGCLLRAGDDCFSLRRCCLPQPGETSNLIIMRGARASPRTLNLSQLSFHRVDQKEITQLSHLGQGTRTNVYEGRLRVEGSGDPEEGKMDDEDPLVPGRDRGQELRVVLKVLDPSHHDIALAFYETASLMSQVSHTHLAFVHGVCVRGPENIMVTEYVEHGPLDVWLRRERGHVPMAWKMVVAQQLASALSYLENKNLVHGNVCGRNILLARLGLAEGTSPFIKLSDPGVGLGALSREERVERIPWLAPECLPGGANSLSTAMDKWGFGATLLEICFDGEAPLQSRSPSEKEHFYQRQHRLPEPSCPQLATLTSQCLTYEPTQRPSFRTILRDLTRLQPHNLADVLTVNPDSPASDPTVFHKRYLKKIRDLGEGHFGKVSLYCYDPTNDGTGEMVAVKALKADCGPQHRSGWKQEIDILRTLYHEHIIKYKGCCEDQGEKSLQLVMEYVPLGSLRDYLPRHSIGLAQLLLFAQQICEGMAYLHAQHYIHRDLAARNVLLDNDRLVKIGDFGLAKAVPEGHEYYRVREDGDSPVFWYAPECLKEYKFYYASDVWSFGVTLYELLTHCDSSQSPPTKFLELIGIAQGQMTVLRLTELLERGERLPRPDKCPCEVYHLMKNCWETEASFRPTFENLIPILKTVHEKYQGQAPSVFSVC

Turning to `COc1ccc(-c2cc3c(N)ncnc3o2)cc1`, the inhibition in experiment [1] was 2.94%; in experiment [2] it was -0.36%; in experiment [3] it was 1.81%; in [4], 0.53%; in experiment [5] it was 0.25%; in [6], 0.91%. The inhibition in experiment [7] is 2.2%; in experiment [8] it was -0.95%; in [9], 0.09%; in experiment [10] it was 0.51%; in experiment [11], 1.33%; in experiment [12], -0.85%. The inhibition in experiment [13] is 11.7%; in experiment [14], 1.13%; in experiment [15], 16.7%; in experiment [16], -1.35%; in [17] it was 0.33%; in experiment [18], 2.31%. Besides, the inhibition in [19] was 4.72%; in [20], 2%.
Turning to `NS(=O)(=O)c1ccc(N/N=C2\C(=O)Nc3ccc4ncccc4c32)cc1`, the inhibition in [1] stood at 50.4%; in experiment [2], 21.5%; in experiment [3], 72%; in experiment [4], 26.7%; in experiment [5] it was 78.5%; in [6], 5.15%. The inhibition is 26.9% in experiment [7]; 7.29% in experiment [8]; 67.6% in [9]; 27.3% in [10]; 91.8% in experiment [11]; 20% in experiment [12]. The inhibition in experiment [13] worked out at 67.9%; in [14], 15.8%; in [15], 91.9%; in experiment [16], 4.44%; in experiment [17] it was 13.1%; in experiment [18], 11.7%. Further, the inhibition in [19] was 49.8%; in [20], 44.4%.
For `COc1ccc2c(-c3ccnc(Nc4cccc(OC(F)(F)F)c4)n3)cnn2n1`, the inhibition in experiment [1] worked out at 11.1%; in experiment [2], 2.97%; in [3] it was 7.33%; in experiment [4], 2.73%; in experiment [5], 12.3%; in [6] it was 2.09%. For the same molecule, the inhibition in [7] was 5.53%; in [8], -3.37%; in [9] it was 17.1%; in experiment [10], 0.72%; in experiment [11], 33.9%; in experiment [12] it was 5.14%. The inhibition in [13] came to 28.8%; in experiment [14], 2.02%; in experiment [15], 56.9%; in [16], 4.75%; in experiment [17] it was 10.6%; in experiment [18], 0.05%. The inhibition in experiment [19] is 5.46%; in experiment [20], 4.63%.
For `COc1cc(/C=N/Nc2ncnc3[nH]ncc23)ccc1O`, the inhibition was determined as 3.15% in experiment [1]; 3.49% in [2]; 10.7% in experiment [3]; 2.95% in experiment [4]; 11.2% in experiment [5]; 5.2% in experiment [6]. In addition, the inhibition is 24.9% in experiment [7]; -2.44% in experiment [8]; 13.4% in experiment [9]; 6.3% in [10]; 55.1% in [11]; 9.45% in [12]. In addition, the inhibition in [13] was 42.1%; in experiment [14], 6.8%; in [15], 66%; in experiment [16], 5.88%; in [17], 19.5%; in experiment [18] it was 1.7%. Moreover, the inhibition was found to be 9.66% in experiment [19] and 7.81% in experiment [20].
As to `COC(=O)c1sc(-n2cnc3cc(OC)c(OC)cc32)cc1OCc1ccccc1C(F)(F)F`, the inhibition in [1] came out at 3.03%; in experiment [2] it was 5.22%; in experiment [3] it was 14.9%; in [4], 3.71%; in experiment [5] it was 16.9%; in experiment [6] it was 2.16%. Further, the inhibition in experiment [7] is 7.15%; in experiment [8], -1.4%; in [9] it was 17.2%; in experiment [10] it was 4.18%; in experiment [11] it was 32.2%; in experiment [12] it was 13.9%. Besides, the inhibition in experiment [13] was 54.5%; in experiment [14] it was 5.23%; in [15], 54.9%; in experiment [16], 6.81%; in experiment [17] it was 21.6%; in [18], -0.16%. Also, the inhibition in experiment [19] worked out at 3.42%; in [20], 6.34%.
For the molecule `Fc1ccc(-c2cc(-c3c[nH]nc3-c3ccccn3)ccn2)cc1`, the inhibition came out at 0.04% in [1]; 4.04% in experiment [2]; 4.77% in [3]; 4.06% in [4]; 3.45% in experiment [5]; 3.64% in experiment [6]. Moreover, the inhibition in experiment [7] is 2.28%; in [8], -1.71%; in [9] it was 9.65%; in experiment [10], 3.15%; in experiment [11] it was 4.79%; in [12], 2.48%. For the same molecule, the inhibition in experiment [13] was 5.17%; in experiment [14] it was -0.57%; in experiment [15], -4.87%; in [16], 6.15%; in experiment [17], 11.2%; in experiment [18] it was -0.05%. Also, the values for the inhibition in experiment [19] and in experiment [20] were 1.6% and 13.7%, respectively.

In general, inhibition refers to the drop in the measured response relative to a control, in per cent.
